Data published in PubChem BioAssay (Tox21).
Records with an inconclusive call do not appear. A call without a number means that no potency is given here. Values without a mark were called inactive. Activity calls are given as the source filed them. Unless noted, calls follow the shape of the full dose curve.

Columns and labels:
[1] = qHTS assay to identify small molecule agonists of the NFkB signaling pathway - cell viability counter screen (AID 1159515); also: series mostly up to about 61 µM; nearly all actives have a fitted effect of over 55% in size
Summary of the method: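 Parallel cytotoxicity counter screen in ME-180 cells carrying an NFkB-response-element beta-lactamase reporter, 2,000 cells/well. Compound exposure lasted 5 hr at 37 C, 5% CO2. Cell viability was quantified by CellTiter-Glo luminescence.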

[2] = qHTS assay to identify small molecule agonists of the endoplasmic reticulum stress response signaling pathway (AID 1159516; active = well fitted activation curve with a large enough effect in the signal ratio in the repeat runs, not every such curve was filed as active; the % refers to the signal ratio)
Summary of the method: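 Using a HeLa line with an ESRE-driven beta-lactamase gene, agonist activity was measured by FRET substrate fluorescence (460 and 530 nm emission) after cells were treated with compounds for 5 hr at 37 C and 5% CO2.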

[3] = qHTS assay to identify small molecule agonists of the endoplasmic reticulum stress response signaling pathway - cell viability counter screen (AID 1159517);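 also: HeLa cells carrying an ER stress response element beta-lactamase reporter; series mostly up to about 61 µM; nearly all actives have a fitted effect of over 50% in size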
Summary of the method: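 Cytotoxicity of test compounds toward ESRE-bla HeLa cells was assessed after 5 hr exposure. The luminescent CellTiter-Glo signal was measured 30 min after reagent addition.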

[4] = qHTS assay to identify small molecule antagonists of the retinoid-related orphan receptor gamma (ROR-gamma) signaling pathway - cell viability counter screen (AID 1159520; active = well fitted curve in the direction sought with a large enough effect in the repeat runs; an effect the other way counts as inactive or inconclusive; also: nearly all actives have a fitted effect of over 50% in size)
Summary of the method: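 Tet-on ROR gamma CHO cells (1,000/well) were plated 4 hr, given compounds in DMSO for 2 hr at 37 C, then induced with 1 uM final doxycycline for 16 hr. Viability was read as ATP by CellTiter-Glo luminescence after 30 min.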

[5] = biological target: Nuclear receptor ROR-gamma (Homo sapiens) (UniProt P51449); test: qHTS assay to identify small molecule antagonists of the retinoid-related orphan receptor gamma (ROR-gamma) signaling pathway (AID 1159521; active = well fitted curve in the direction sought with a large enough effect in the repeat runs; an effect the other way counts as inactive or inconclusive;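 also: CHO cells with doxycycline inducible ROR-gamma driving an RORE luciferase reporter; top concentration of the series differs between compounds; nearly all actives have a fitted effect of over 50% in size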)
Summary of the method: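 Inducible-expression reporter assay: doxycycline (1 uM final) switched on RORγ in CHO cells bearing a ROR response element-luciferase construct, with test compounds present from 2 h beforehand. Decreased luminescence after 16 h defined antagonist activity.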

[6] = qHTS assay to identify small molecule agonists of the AP-1 signaling pathway - cell viability counter screen (AID 1159525); also: nearly all actives have a fitted effect of over 55% in size
Summary of the method: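 Each titration point was normalised to DMSO and tetra n-octyl ammonium bromide controls. The read was Cell Titer Glo luminescence after 30 min at RT, following 5 h compound exposure of ME-180 AP-1-bla cells at 37 °C.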

[7] = qHTS assay to identify small molecule agonists of the AP-1 signaling pathway (AID 1159526)
[8] = biological target: Retinoic acid receptor RXR-alpha (Homo sapiens) (UniProt P19793); test: qHTS assay to identify small molecule agonists of the RXR signaling pathway (AID 1159527); also: nearly all actives have a fitted effect of over 35% in size; also: potency is read from the fitted curve at half-maximal effect
Summary of the method: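 Compounds in DMSO were added to RXR-alpha-UAS-bla HEK 293T cells kept in 2% charcoal-stripped serum, and incubated 16 hr at 37 C with 5% CO2. Reporter signal came from a 2 hr B/G FRET substrate step.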

[9] = qHTS assay to identify small molecule agonists of the RXR signaling pathway - cell viability counter screen (AID 1159529; active = well fitted curve in the direction sought with a large enough effect in the repeat runs; an effect the other way counts as inactive or inconclusive; also: series mostly up to about 77 µM; nearly all actives have a fitted effect of over 50% in size)
Summary of the method: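 Counter screen: CellTiter-Glo luminescence. Cells: RXR-alpha-UAS-bla HEK 293T. Medium: 2% charcoal-stripped FBS. Treatment: 16 h, 37 C. Reagent incubation: 30 min, RT.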

[10] = qHTS assay to identify small molecule antagonists of the vitamin D receptor (VDR) signaling pathway - cell viability counter screen (AID 743225; active = well fitted curve in the direction sought with a large enough effect in the repeat runs; an effect the other way counts as inactive or inconclusive; also: nearly all actives have a fitted effect of over 50% in size)
Summary of the method: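 Same-well multiplex: following 16 h treatment of HEK 293T cells carrying a UAS-driven beta-lactamase reporter with compound and agonist (3 nM final), and a 2 h FRET substrate step, CellTiter-Glo was added and luminescence read after 30 min.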

Retinoic acid receptor RXR-alpha (Homo sapiens), sequence (P19793 whole entry, looked up): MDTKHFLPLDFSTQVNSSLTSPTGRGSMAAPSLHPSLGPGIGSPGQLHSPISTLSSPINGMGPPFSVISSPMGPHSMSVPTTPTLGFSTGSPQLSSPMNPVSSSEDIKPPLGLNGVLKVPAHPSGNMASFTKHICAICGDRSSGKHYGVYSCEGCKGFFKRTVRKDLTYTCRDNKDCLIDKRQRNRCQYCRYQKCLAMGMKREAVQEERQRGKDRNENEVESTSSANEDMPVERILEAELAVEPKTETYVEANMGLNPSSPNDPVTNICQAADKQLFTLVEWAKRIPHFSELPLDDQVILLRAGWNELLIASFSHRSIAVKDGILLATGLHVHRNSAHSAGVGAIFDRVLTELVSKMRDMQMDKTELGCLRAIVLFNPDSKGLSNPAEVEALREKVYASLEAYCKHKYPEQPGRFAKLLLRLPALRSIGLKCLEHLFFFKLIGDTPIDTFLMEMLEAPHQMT

CCC(C)SSC(C)CC (stereo not drawn)
outcome [1]: inactive
Potency [2]: inactive
outcome [3]: inactive
outcome [4]: inactive
outcome [5]: inactive
outcome [6]: inactive
Potency [7]: inactive
Potency [8]: inactive
Potency [9]: inactive

CC(O)CCCCn1c(=O)c2c(ncn2C)n(C)c1=O (stereo not drawn)
outcome [10]: inactive
outcome [1]: inactive
Potency [2]: inactive
outcome [3]: inactive
outcome [4]: inactive
outcome [5]: inactive
outcome [6]: inactive
Potency [7]: inactive
Potency [8]: inactive
Potency [9]: inactive

CC(C)OC(=O)C(C(=O)OC(C)C)=C1SC=CS1
outcome [10]: inactive
outcome [1]: inactive
Potency [2]: inactive
outcome [3]: inactive
outcome [4]: inactive
outcome [5]: inactive
outcome [6]: inactive
Potency [7]: inactive
Potency [8]: inactive
Potency [9]: inactive

CCCCN1C(=O)c2ccccc2C1=O
outcome [10]: inactive
outcome [1]: inactive
Potency [2]: inactive
outcome [3]: inactive
outcome [4]: inactive
outcome [5]: inactive
outcome [6]: inactive
Potency [7]: inactive
Potency [8]: inactive
Potency [9]: inactive

C=CC(=O)CC
outcome [10]: inactive
outcome [1]: inactive
Potency [2]: inactive
outcome [3]: inactive
outcome [4]: inactive
outcome [5]: inactive
outcome [6]: inactive
Potency [7]: inactive
Potency [8]: inactive
Potency [9]: inactive

CCN1CCN(C(=O)N[C@@H](C(=O)N[C@@H]2C(=O)N3C(C(=O)O)=C(CSc4nnnn4C)CS[C@H]23)c2ccc(O)cc2)C(=O)C1=O
outcome [1]: inactive
Potency [2]: inactive
outcome [3]: inactive
outcome [4]: inactive
outcome [5]: inactive
outcome [6]: inactive
Potency [7]: inactive
Potency [8]: inactive
Potency [9]: inactive

Cc1nnc(C(=O)NC(C)(C)c2nc(C(=O)NCc3ccc(F)cc3)c(O)c(=O)n2C)o1
outcome [10]: inactive
outcome [1]: inactive
Potency [2]: inactive
outcome [3]: inactive
outcome [4]: inactive
outcome [5]: inactive
outcome [6]: inactive
Potency [7]: inactive
Potency [8]: inactive
Potency [9]: inactive

O=Cc1ccccc1S(=O)(=O)O
outcome [10]: inactive
outcome [1]: inactive
Potency [2]: inactive
outcome [3]: inactive
outcome [4]: inactive
outcome [5]: inactive
outcome [6]: inactive
Potency [7]: inactive
Potency [8]: 9.77 µM (active)
Potency [9]: inactive

CCCC(=O)OC
outcome [10]: inactive
outcome [1]: inactive
Potency [2]: inactive
outcome [3]: inactive
outcome [4]: inactive
outcome [5]: inactive
outcome [6]: inactive
Potency [7]: inactive
Potency [8]: inactive
Potency [9]: inactive

N=C(N)N
outcome [10]: inactive
outcome [1]: inactive
Potency [2]: inactive
outcome [3]: inactive
outcome [4]: inactive
outcome [5]: inactive
outcome [6]: inactive
Potency [7]: inactive
Potency [8]: inactive
Potency [9]: inactive

C[C@@H]1NC(=O)[C@@H](N)CNC(=O)[C@H](C2CCNC(N)=N2)NC(=O)/C(=C/NC(N)=O)NC(=O)[C@H](CNC(=O)C[C@@H](N)CCCN)NC1=O (stereo partly drawn)
viability change, negative = cytotoxic [10]: 3.48% [at 0.628 µM]
activity, negative = cytotoxic [1]: 1.55% [at 0.628 µM]
activation [2]: 0.164% [at 0.628 µM]
activity change, negative = cytotoxicity [3]: 13.9% [at 0.628 µM]
activity, negative = cytotoxicity [4]: 1.69% [at 0.349 µM]
activity change, negative = inhibition [5]: 9.3% [at 0.35 µM]
viability change, negative = cytotoxic [6]: 0.985% [at 0.29 µM]
activation [7]: -1.11% [at 0.29 µM]
activation [8]: 5.99% [at 0.29 µM]
activity change, negative = cytotoxicity [9]: 9.35% [at 0.29 µM]
